# Activity calls are given as the source filed them. Rule as the data show it, unless noted: active = inhibition above about 36%; inactive = the rest.
# Legend:
# [1] = system: transactivating tegument protein VP16 (Human herpesvirus 1); assay: compounds suppressing VP16-driven luciferase signal – cell-based, luminescence, single concentration, counter-screen for SRC2 inhibitor project (AID 652007); conditions: cell-based VP16 transactivation luciferase reporter, at 8.9 µM, hits give high values
# [2] = biological target: Nuclear receptor coactivator 2 (Homo sapiens) (UniProt Q15596); assay: inhibition of GAL4-SRC2 driven luciferase expression – cell-based, luminescence, HEK293, triplicate, confirmation (AID 652008;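 active = mean inhibition above 46.5%, the solvent-only control mean plus 3 SD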;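 also: 0% = DMSO-treated cells and 100% = Gossypol at 36 µM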); conditions: HEK293 GAL4-SRC2 luciferase reporter, at 8.9 µM, hits give high values
# Chain of Nuclear receptor coactivator 2 (Homo sapiens) (Q15596 whole entry, looked up, the tested form may be a part): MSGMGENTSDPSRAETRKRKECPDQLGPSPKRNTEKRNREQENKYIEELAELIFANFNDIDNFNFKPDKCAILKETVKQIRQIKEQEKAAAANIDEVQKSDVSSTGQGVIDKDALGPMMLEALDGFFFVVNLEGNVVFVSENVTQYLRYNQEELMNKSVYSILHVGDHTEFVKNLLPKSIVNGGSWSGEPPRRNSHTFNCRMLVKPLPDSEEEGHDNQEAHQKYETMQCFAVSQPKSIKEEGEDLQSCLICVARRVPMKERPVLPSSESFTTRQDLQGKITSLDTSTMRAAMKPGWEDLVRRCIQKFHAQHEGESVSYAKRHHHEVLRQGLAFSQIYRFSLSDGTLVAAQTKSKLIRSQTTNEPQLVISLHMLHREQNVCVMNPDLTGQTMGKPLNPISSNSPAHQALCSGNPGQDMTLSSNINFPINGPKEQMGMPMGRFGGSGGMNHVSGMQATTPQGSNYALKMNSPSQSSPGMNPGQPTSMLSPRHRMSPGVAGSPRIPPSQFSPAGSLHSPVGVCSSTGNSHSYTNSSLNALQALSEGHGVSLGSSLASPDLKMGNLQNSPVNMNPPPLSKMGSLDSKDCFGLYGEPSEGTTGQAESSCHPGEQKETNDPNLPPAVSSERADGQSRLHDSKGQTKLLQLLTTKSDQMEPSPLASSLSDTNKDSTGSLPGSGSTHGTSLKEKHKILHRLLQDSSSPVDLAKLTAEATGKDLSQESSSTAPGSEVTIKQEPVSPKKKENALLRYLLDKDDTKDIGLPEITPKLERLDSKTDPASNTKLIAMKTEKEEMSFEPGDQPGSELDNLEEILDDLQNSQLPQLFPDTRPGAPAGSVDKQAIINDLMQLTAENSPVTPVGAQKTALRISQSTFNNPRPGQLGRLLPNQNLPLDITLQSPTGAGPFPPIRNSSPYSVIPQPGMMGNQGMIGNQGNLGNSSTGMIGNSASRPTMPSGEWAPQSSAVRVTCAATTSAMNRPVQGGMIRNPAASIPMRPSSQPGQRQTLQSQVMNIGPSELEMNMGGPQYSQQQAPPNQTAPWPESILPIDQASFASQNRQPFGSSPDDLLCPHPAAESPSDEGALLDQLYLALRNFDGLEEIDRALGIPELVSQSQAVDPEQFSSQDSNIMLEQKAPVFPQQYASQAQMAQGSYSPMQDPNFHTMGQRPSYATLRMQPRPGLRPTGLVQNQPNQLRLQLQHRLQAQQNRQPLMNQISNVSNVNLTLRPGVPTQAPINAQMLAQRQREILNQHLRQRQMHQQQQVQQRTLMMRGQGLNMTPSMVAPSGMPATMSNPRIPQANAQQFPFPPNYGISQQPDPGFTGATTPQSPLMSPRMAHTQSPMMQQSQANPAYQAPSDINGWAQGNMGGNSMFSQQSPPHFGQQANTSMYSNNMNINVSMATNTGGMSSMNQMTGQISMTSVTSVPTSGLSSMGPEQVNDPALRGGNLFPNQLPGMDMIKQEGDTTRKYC
SMILES,inhibition [1],inhibition [2]
O=C(CN1CCN(S(=O)(=O)c2ccc(F)c(F)c2)CC1)Nc1ccccc1C(=O)NC1CC1,-15.4% (inactive),-35.8% (inactive)
CCC(=O)Nc1ccc(NCc2ccc(-c3ccccc3)cc2)cc1,20.7% (inactive),17.8% (inactive)
O=C(c1cccc2c1-c1ccccc1/C2=N/O)N1CCCCC1,0.22% (inactive),30% (inactive)
O=C(CCl)N1c2ccccc2CCc2ccccc21,29.1% (inactive),31.7% (inactive)
Cc1ccc(Nc2nc(N)nc(CN3CCN(Cc4ccc5c(c4)OCO5)CC3)n2)cc1,-10.2% (inactive),-18.2% (inactive)
O=C(Nc1ccc2nc3n(c(=O)c2c1)CCCCC3)c1cc([N+](=O)[O-])ccc1F,32.1% (inactive),30.4% (inactive)
Nc1ccc(Oc2ccc3c(c2)C(=O)N(CC2CCCO2)C3=O)cc1 (stereo unspecified),-45.6% (inactive),52.8% (active)
CCCCCCC(=O)N(O)C1CC(=O)N(c2ccc(C)cc2)C1=O (stereo unspecified),9.6% (inactive),39.9% (inactive)
O=C(Nc1ccccc1)C1=C(c2ccccc2)S(=O)(=O)CCS1(=O)=O,84.9% (active),90.1% (active)
COc1ccc(OC)c(-n2nnnc2SCC(=O)Nc2cc(C)ccc2OC)c1,-22.1% (inactive),2.63% (inactive)
Cc1ccc2cc(CN(Cc3ccco3)S(=O)(=O)c3c(C)ccc4nsnc34)c(=O)[nH]c2c1,26.5% (inactive),14.2% (inactive)
CC(C)(C)c1ccc(Oc2ccc(NC(=O)c3ccco3)cn2)cc1,30.6% (inactive),42.2% (inactive)
O=S(=O)(c1cc(C(F)(F)F)ccc1Cl)N1CCN(c2ncnc3ccccc23)CC1,17.2% (inactive),18.7% (inactive)
CCCSc1nnc(Sc2nnnn2-c2ccccc2)s1,7.33% (inactive),16.8% (inactive)
CC(C)Cc1nnc(NC(=O)CCC(=O)N2CCN(Cc3ccccc3)CC2)s1,8.01% (inactive),17.4% (inactive)
O=S1(=O)CCS(=O)(=O)C1c1ccccc1,15.8% (inactive),-3.12% (inactive)
COc1cccc(/C=C2/SC(=S)N(CCCC(=O)Nc3ccc(O)cc3)C2=O)c1,51.1% (active),23.7% (inactive)
O=C(O)CCCc1nc(-c2ccc(Cl)cc2)no1,20.7% (inactive),30% (inactive)
COc1cccc(NC(=O)Nc2nnc(CC(=O)Nc3ccccc3)s2)c1,-11% (inactive),21.1% (inactive)
COc1ccc(S(=O)(=O)Nc2ccc(C)cn2)cc1,-11.7% (inactive),-15.4% (inactive)
Clc1ccccc1/C=C/c1nc(-c2ccccn2)no1,-11.4% (inactive),18.9% (inactive)
CCNC(=O)NC(=O)COC(=O)CCCSc1nc2ccccc2s1,5% (inactive),24.9% (inactive)
COc1ccc(-n2nc3cc(C)c(N)c(Br)c3n2)cc1,-67.1% (inactive),-140% (inactive)
O=C(c1ccccc1Nc1ccc(SC(F)F)cc1)N1CCCCCC1,2.12% (inactive),4.87% (inactive)
O=C(CCCN1C(=O)/C(=C/c2cccs2)SC1=S)Nc1ccccn1,12.4% (inactive),10.9% (inactive)

SMILES,inhibition [1],inhibition [2]
Cc1cc(C)c(C)c(N=Nc2nc3ccccc3n2C)c1C,-75.3% (inactive),49.7% (active)
CC1CCc2c(sc3nc(CSc4ncn[nH]4)[nH]c(=O)c23)C1 (stereo unspecified),33% (inactive),35.2% (inactive)
Cc1ccc(-c2c(C(=O)N/N=C/C3CCCCC3)nnn2-c2nonc2N)cc1,-21.5% (inactive),-23% (inactive)
CC(C)(C)c1ccc(-c2noc(CCC(=O)NCc3ccco3)n2)cc1,40.9% (active),59.5% (active)
Cc1cc(Cl)c(S(=O)(=O)N2CCN(c3ccccn3)CC2)cc1OCC(=O)NC1CCCCC1,10.5% (inactive),16.3% (inactive)
O=C(CCl)N(Cc1ccccc1)c1ccccc1,26% (inactive),48.6% (active)
COc1ccc(N(C(=O)CCl)C(C(=O)NCCc2ccccc2)c2cccs2)cc1 (stereo unspecified),32.7% (inactive),58.1% (active)
c1ccc(-c2csc3ncnc(NCc4ccccn4)c23)cc1,-7.12% (inactive),4.33% (inactive)
CC(=O)c1ccc(OCCCC(=O)Nc2ccc(C)c(S(=O)(=O)N3CCCCC3)c2)cc1,-1.11% (inactive),-2.06% (inactive)
Cc1c(CCC(=O)N[C@@H](CCCNC(N)=O)C(=O)O)c(=O)oc2cc3oc4c(c3cc12)CCCC4,47.2% (active),57.7% (active)
N#Cc1c(NC(=O)CSc2ncn[nH]2)sc2c1CCCC2,84% (active),88.2% (active)
O=C(O)COc1ccccc1/C=N/NC(=O)Cc1csc(Nc2cccc(C(F)(F)F)c2)n1,-15.7% (inactive),-14.6% (inactive)
Cc1ccc(-c2nc(-c3ccccn3)no2)cc1Cl,11.8% (inactive),34% (inactive)
COc1ccccc1CNS(=O)(=O)c1ccc(-c2cc(C)no2)cc1,-13% (inactive),-7.27% (inactive)
Cc1nc2cc(-c3ccc(Cl)cc3)nn2c(C)c1CCC(=O)NC(C)c1ccc2c(c1)OCCO2 (stereo unspecified),-10.9% (inactive),72.8% (active)
COC(=O)[C@H]1[C@@H](O)[C@@]2(O)c3c(OC)cc(OC)cc3O[C@@]2(c2ccc(OC)cc2)[C@@H]1c1ccc(F)cc1,32.4% (inactive),51.4% (active)
O=C(O)CCC(=O)Nc1ccc(C(=O)OC2CCCCC2)cc1,11.1% (inactive),29.4% (inactive)
COc1cc(OC)nc(Nc2nc(C(N)Cc3ccc(F)cc3)cs2)n1 (stereo unspecified),-4.22% (inactive),-0.34% (inactive)
CC(=O)Nc1ccc(Nc2cc(C)nc3c(-c4ccccc4)cnn23)cc1,-21.3% (inactive),35.7% (inactive)
CCOc1ccc(C(=O)CCC(=O)Nc2cccc(S(=O)(=O)N3CCCCC3)c2)cc1,4.55% (inactive),44.2% (inactive)
COc1ccccc1NC(=S)N1CCCCCC1,-7.33% (inactive),-14.3% (inactive)
CCOc1ccc(-n2c(C)nc3cc(C(=O)NCC4CCCO4)ccc32)cc1 (stereo unspecified),-16.6% (inactive),-3.58% (inactive)
CCCN1C(=O)C2C(C(=O)Nc3cccc(OC)c3)C3C=CC2(O3)C1C(=O)NC1CCCCC1 (stereo unspecified),-13.7% (inactive),-16.6% (inactive)
COc1ccc(OCCCCn2c(CO)nc3ccccc32)cc1,-6.88% (inactive),-14.2% (inactive)
CS(=O)(=O)N(Cc1ccccc1Cl)c1ccc(C(=O)NCc2cccnc2)cc1,-10.9% (inactive),35.5% (inactive)

SMILES,inhibition [1],inhibition [2]
Cc1nc2ccccc2c2c1C(=O)N(c1ccc(C(=O)O)cc1)C2=O,-3.24% (inactive),-28.2% (inactive)
Cc1csc(NC(=O)CSc2ccc([N+](=O)[O-])cn2)n1,-0.96% (inactive),-30.9% (inactive)
COc1cc(F)ccc1-c1csc(C(O)c2ccc(F)c(F)c2)n1 (stereo unspecified),-3.93% (inactive),10.6% (inactive)
O=C1N[C@@H](Cc2ccccc2)C(=O)N2[C@H]1CSCCS2(=O)=O,-5.16% (inactive),-25.1% (inactive)
COc1ccc(-c2nnc(SCC(=O)Oc3ccc(C)cc3)o2)cc1,-10% (inactive),-4.18% (inactive)
c1nnc2c3c4c(sc3ncn12)CCC4,4.85% (inactive),26.2% (inactive)
COc1cc(/C=C/C(=O)c2ccc3c(c2)OCCO3)cc(OC)c1OC,5.55% (inactive),29.2% (inactive)
COc1cc(OC)c(C(=O)C=Cc2ccc(OC)c(OC)c2)c(OC)c1,-5.35% (inactive),6.31% (inactive)
CC(C)(C)c1ccc(SCCc2ccncc2)cc1,-28.2% (inactive),-4.99% (inactive)
CSC1=C(C#N)C(c2ccc3c(c2)OCO3)C2=C(CCCC2=O)N1 (stereo unspecified),0.63% (inactive),-1.64% (inactive)
Cc1ccc(-c2nnc(SCCC(=O)N3CCOCC3)o2)cc1,-40.9% (inactive),-16.8% (inactive)
O=C(Nc1ccnn1C1CCN(C(=O)c2ccc(Cl)cc2)CC1)C1CC1,-6.97% (inactive),-7.33% (inactive)
COc1ccc(NC(=O)Nc2nnc(Cc3ccc(OC)c(OC)c3)s2)cc1,4.37% (inactive),-0.57% (inactive)
O=C(CCc1ccncc1)N1CCCC(Nc2ccc(F)c(F)c2)C1 (stereo unspecified),-3.61% (inactive),-7.87% (inactive)
COc1cc(SC)ccc1C(=O)Nc1ncc(C)s1,10.3% (inactive),24% (inactive)
COc1ccc(/C=C2\SC(=S)N(CCCC(=O)N3CCOCC3)C2=O)cc1,45.9% (active),35.5% (inactive)
O=C(O)c1cccc(CSc2nnc(COc3ccccc3)o2)c1,15.7% (inactive),34.5% (inactive)
COc1cc(NC(=O)CSc2nnc3c(C)cc4cc(C)cc(C)c4n23)c(C(=O)O)cc1OC,-9.86% (inactive),-11.4% (inactive)
CCOC(=O)c1c(C)[nH]c(C(=O)Nc2ccc(NC(C)=O)cc2)c1C,6.79% (inactive),8.17% (inactive)
COc1ccc(C(=O)N/N=C\c2coc3ccc(Cl)cc3c2=O)cc1,3.52% (inactive),5.31% (inactive)
Nc1ccc(C(=O)n2c3ccccc3c3ccccc32)cc1,20.2% (inactive),17.5% (inactive)
O=S(=O)(c1ccc(Cl)cc1)c1snnc1-c1ccccc1,31.6% (inactive),76.7% (active)
O=C(c1ccco1)N1CCN(C(=O)N2c3ccccc3Sc3ccccc32)CC1,6.34% (inactive),14.1% (inactive)

# Reference: PubChem BioAssay
